Screen size: about 53,000 sequences; about 3,700 (7%) were called active. Only a selection was taken, and actives are over-represented in it overall. Values without a mark were called inactive.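 The calls were made as follows: active = gene knockdowns whose robust z-score for IL-1 alpha signal is at least 2 or at most -2, so actives lie on both sides; inactive = the rest.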

The assay can be described thus: Components of the Cytosolic LPS Sensing Pathway: Gene Identification via Genome-wide siRNA Screen.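 Also: robust z of the log signal after scaling to non-targeting control siRNA wells of the plate.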 The conditions noted are these: RAW264.7 macrophages, IL-1a HTRF, actives lie on both sides, screened at 100 nM (by protocol), cells primed 5 h with Pam3CSK4 first. An outline of the steps:
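Knockdown: 100 nM siRNA, 48h, RAW264.7. Stimulation: Pam3CSK4 5 h, then LipidA via TransIT-TKO 24 h. Output: supernatant IL-1a HTRF, negative-control-normalized, log robust z-score; viability by CellTiter-Glo.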
A general note: Time-resolved FRET reads energy transfer from a long-lived donor to a nearby acceptor.
GGCUACAGCAAGAAGACUUTT against Ctsw: the z-score is 3.08 (active). Next, GCAAAUAGGGAGGUUCCUGTT against Ypel1: 1.47; GGAAUUGAAGGGUACUUAATT against Fam111a: -1.97.

GGAAAUAUUUUCUCAGCAATT against Pcdhga1: the z-score is 1.52. Next, GCGGCAAGUGGACUUUUCATT against Dlc1: -1.09; GGGUUCACAUGGCAUAGUCTT against Zfp1: -0.0137; GGUAUCCUCUCUUGUCUUGTT against Clec9a: -0.0393. Next, GGAGAGUGAUGAACAGAUGTT against Pctp: 2.21 (active). In the case of GGAACGAGUUUUGAAAAAATT against Creb3l3 it was 0.073; in that of GGGAGAUUGGAAACAAAAATT against Hsd3b4, -0.935; in that of GCUUAAACCGCCUAUGUUCTT against Spcs1, 0.782. GGAGGACUCUGCUUCCAUATT against Pwwp3b: the z-score was -0.848. In the case of GGAGUAAACCUACUGCUCATT against Esam it was 2.14 (active); in that of CGUUUUUGUCUAGUUUGAATT against Macrod2, -1.08; in that of GGGAUAAAGAGCAAAGAAUTT against Trdv2-2, -0.466. Consider GGAGAUCUCACCGACAUUGTT against Cpt1c, for which the z-score was -1.22. For the sequence “CACAGAACAUCAUCUCCCATT against Olfr887”, the z-score is -2.79 (active). In the case of GGACUCACAGUUAAAAGUATT against Gtse1 it was 1.2.

With CGGAAAAUCCUGCCUCCCUTT against S100pbp, the z-score was -0.36. In the case of CGAAAAUCAAGCGGAAUUUTT against Zmiz1 it was 2.49 (active); in that of “GGAGAAGAAAAAGAUUAUCTT against Atp6v1d”, 1.07; in that of GGAGAGUAUGGACAGUAUUTT against Pgc, 2.96 (active). On to GGCAAGAUCUUCAAGUGAATT against Eef1g, for which the z-score was -0.809. Next, GGCUAAUGAAGCACGCAGATT against Tspan33: 0.264; GGCACAGCUUGCUGAAGCUTT against Atp11b: -1.76; GGCCAUGGUUUCAAAAACATT against Rspo2: -1.33. Next, CCUCCUGACUACAAGAACUTT against Utp14a: 0.911; GGGUUAUGAAGAGAAACUUTT against Gatad2b: 0.236; GGUGUCUGCGUGAAGAUCATT against Cacng8: 2.81 (active).

For the sequence GGAAGUCUAGGUAAAAAAGTT against Samsn1, the z-score is -0.994. Next, GGAAAGAAGCAACCACUUCTT against 4833439L19Rik: 0.403. In the case of “GGCUUCAGAUUUCGAUAUGTT against Nfkb2” it was 1.02; in that of GUGUCAACCUAAGCUUGGCTT against Tlx3, -1.19; in that of GCUCAAACACUUACACACUTT against Alcam, -0.616. For the sequence GGCUAAGAAUGAGACUGGUTT against Abcg4, the z-score is -0.0869. For GGAUGAUUUAUGGUUACUGTT against Vmn1r80, the z-score is 2.01 (active). In the case of CACUGCUGUAAUCCCUAUGTT against Olfr1002 it was 0.4; in that of GCUAUCGUGAUAAUCUGGATT against Gxylt2, -0.113; in that of GGGAAAACCAUACAAAAUATT against Olfr228, -0.525. For GCCUAUCGUCCAGAUUAUCTT against Senp1, the z-score was 0.919. As to GGAAGCAGAAGCUAAAGUGTT against Ubap1, the z-score is 2.11 (active). In the case of GCUUUUCCGCUUCUACCGGTT against Nrp it was -0.505; in that of CUAAAUGCCUCCUACCUUUTT against Krtap4-16, 1.89. Turning to GGGCUUCUUUGCCACACUUTT against Rho, the z-score was 0.761. Next, GCAACGCAACAGCAUUCCUTT against Psmg1: 1.34; GGUACUCCUAGAACUCUACTT against 2410002F23Rik: 1.01; GGCAAUACAAACAAGUUCUTT against Klhdc2: 1.05. GCCGGCUGUAUUCAGUACGTT against Hoxc9: the z-score is 3.06 (active). In the case of “GGUCUUGCUGUUCGAAGAATT against Gsx1” it was 0.417; in that of GGAUUUGAGUUGAAGCGUGTT against Zscan20, -0.129. Next, CCAGUUUGCACAAGUUUUCTT against Fyco1: 1.94. Next, GGUGGUUUUCAUGUUUCCCTT against Olfr574: -1.48; GCAACUCUGAGGUUGCUAGTT against Pgam1: -0.12; GGUGUUCUACUGUGCAUUATT against 9330132A10Rik: 0.578. Turning to GGUACAAUGUUCAUACCAATT against Rab9b, the z-score was 0.528. As to GGAGCUCGAAAAAUUUCAATT against Igfl3, the z-score was 2.13 (active).

As to GCUGGAUUCUGGUAAAUGGTT against Eif5a, the z-score was -0.836. Next, GGAAGUGCUUUGAAGAAGATT against Strip2: 1.21; GGCCCAACGACAUUUAUGUTT against Pop7: -1.38. Next, GCAGAACCGCCAACCAACATT against Smarcc2: -2.03 (active); CCAAGGGUCACCUAUUUUUTT against Kcna5: 1.97. Take GCACAGUUAGCAUUGCUCCTT against Hoxc10: the z-score is -1.48. Turning to GGAAGAAAUUCCUAAUGAATT against Igsf11, the z-score was -1.01. Next, GGUCACACCCAUAAACUAATT against B630019K06Rik: -0.167; GGCAGUGGAGCUGGACAAATT against Nkx2-5: 2.45 (active).

Regarding CCAUCAUGACGGUUCCCUATT against Mrgpra5, the z-score is -1.43. In the case of GCCAGAGCUAGUUGAAUCCTT against Rce1 it was 1.14; in that of GCAUACGUGUUCAAUGGUGTT against Ppef2, -0.541. Consider GGGCACAGACAUGUUUGAGTT against Padi3, for which the z-score was -1.35.

In the case of CCAAGGGUUGUUAAGUAUUTT against Cdh26, the z-score is 1.08. In the case of GGCAGAAUAUGAGUUUGAUTT against Camk1d it was -0.161.

Regarding GGGUGUACAGGAUUUCCACTT against Nfyc, the z-score was 0.0255.

For the sequence “GCAAAUCAUUUAGGACCCATT against Amer2”, the z-score was -2.54 (active).

Take GGAUGACCUUGAAAGCAGUTT against Usp29: the z-score was -0.677. Next, GGAAUUCGUAAAGAUUGCATT against Esrp2: -0.158; “GCAGGUGCCUUCAAAAACCTT against Pm20d2”: -0.926. In the case of GGAGCAACUAAUGAAGAAATT against Dnajc22 it was -0.064; in that of CCGAGUUCGGGUAUCUUGGTT against Grwd1, -0.885. Next, GGCCUUCGUCAUCUUCAAGTT against Snrpa: 1.05; GGCUUUGAGAUAUGAACAGTT against Arrdc2: 2.53 (active); GCCCGAAAAAGAGAACUGATT against Wbp11: 0.056. For the sequence GCCAGAGUACCACAUUAGUTT against Pcdhga4, the z-score is 0.921. In the case of GGAACUGAAAUUCAGUUGGTT against Azin1 it was 0.218. On to GGAGCAUGUCUUUAAGAAGTT against Stac, for which the z-score was -1.15. Next, GGAUGACUACAAAUGCAAATT against E230015B07Rik: -0.155; CCAUUUCCCAUUUCUGAAGTT against 1700001P01Rik: -2.22 (active).

For GGUUUCGAGAAAACAACAATT against Miip, the z-score was 0.566. Next, GCAUCACGUAUGUGAUUUGTT against Dmrtc1a: -0.569; “GGCUGGUACAAAGUUUUAGTT against Mpv17”: 2.55 (active); CCUAAACUCACUCUUGUGUTT against Chrna6: -0.000677. With GCCUAUUCUAUCGAUAACCTT against Cdh23, the z-score was 0.801.

With CGAUGUUUUCAUGAACGACTT against Tctex1d2, the z-score was 0.738. Next, GGAGCUCUGUGAAUCUCUUTT against Ska1: -0.796. Turning to CCAGUAAGUUGCAUUCGAATT against Defb8, the z-score was 0.675. On to GCUUAGACAACGACAUUUCTT against Mcoln3, for which the z-score was 2.04 (active). Next, “GCAACCUCAUACCAAAGAGTT against Zfyve26”: 0.211; GGUCAACAUUAAAAUACUGTT against Map2k4: -0.0649.

GGGAAUGAAAAGUCAAAAGTT against Stard7: the z-score is -0.047.

As to GGACCUAUAGUUCAACAAGTT against Pcf11, the z-score is 1.08. In the case of GGAGAUAUUAUUGUUCAGATT against Cemip2 it was -0.337; in that of CCCACCACAAGCUAAUACATT against Ubac1, -0.0826; in that of CCACCUUGGUCUAAUUUCUTT against Slitrk4, -2.06 (active). In the case of GGACUUAUUCGAUAUAGUATT against Nt5c1b it was -1.23; in that of GGCAGACAUCACAAUGGCUTT against Hemgn, -0.201; in that of GGAGACUCCUUACGGCAAATT against Bnip1, 0.227. In the case of GCUAAGUUGGAAUUUCCACTT against Chtop it was 2.05 (active); in that of GGAGAAAUGGGUAAAAACUTT against Paral1, 0.296.
